# Lassa entry inh: inhibitors of Lassa virus binding or cell entry; Potency, µM (top dose mostly 37.9 µM), for inactives: top-dose activity change, negative = inhibition, most hits filed as inhibitors; 1.2% of 300,000 active; Lassa virus pseudotype entry inhibition, cell reporter; calls by dose curve; tested in HEK293 cells; note: potency is the fitted concentration of half-maximal effect; nearly all actives have a fitted effect of over 50% in size
# HCV inhibitor: HCV inhibition; Huh7.5.1 HCVcc-Cre infection, luciferase reporter, 44 h; Potency, µM (titrated, usually from 41.8 µM), for inactives: at the top dose activity change, negative = inhibition, most hits filed as inhibitors; 3.4% of 340,000 active; AID 651820; active = well fitted inhibition curve with a large enough effect; inconclusive = small, poorly fitted or top-dose-only effect, or another doubt; inactive = no such curve, though single readings can be large or run the other way; note: potency is the fitted concentration of half-maximal effect
#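 Infectious HCVcc-Cre (~0.5 moi) was added to cells just after compound, with cells seeded 4 h earlier at 1,000 per well. Luciferase activity after 44 h culture reported infection; substrate was incubated 15 min at room temperature before reading.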
# FMDV antiviral: antivirals against foot and mouth disease virus; 1.2% of 410,000 active; AID 1159524; FMDV antiviral cell-based qHTS; Potency, µM (titrated, usually from 57.9 µM), without a hit: top-dose activity change, negative = inhibition, hits mostly inhibitors; calls by dose curve; tested in HEK293T cells; note: read-out not given here; potency is the fitted concentration of half-maximal effect; nearly all actives have a fitted effect of over 45% in size
# MARV entry inh: blocks Marburg virus binding to or entry into cells. Marburg virus pseudotyped entry inhibition, cell reporter. Potency, µM (doses to about 37.8 µM), inactives show at the top dose activity change, negative = inhibition, usual class: inhibitors. 1.8% of 300,000 active. AID 540276; calls by dose curve; tested in HEK293 cells; note: potency is the fitted concentration of half-maximal effect
# HCMV inh: inhibitors of human cytomegalovirus; HFF cells, HCMV-luciferase reporter, 72 h; active compounds read low; activity change, negative = inhibition, % at 57.5 µM; 4.5% of 410,000 active; AID 1259415; in the data active = activity change below about -60%; inconclusive = no clear call, values can overlap the other calls; inactive = above about -39%
#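 Two-dose cell screen: HFF monolayers treated with compounds and infected with luciferase-expressing HCMV at 1 PFU/cell, 72 h at 37C, then lysed for luciferase measurement.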
# Active calls of the source: *; ? = inconclusive; nt = no result given; ! = not active in a repeat; [ ] = dose if it differs, or a comment. An excerpt weighted towards active compounds, which were near 7.9% of everything screened. % is set by controls: 0 for no effect and ±100 for the full control effect.
SMILES,Lassa entry inh,HCV inhibitor,FMDV antiviral,MARV entry inh,HCMV inh
CCOc1ccccc1C=NNC(=O)C(=O)NN=Cc1ccccc1OCC,-5.1%,-17.6%,0.0%,25.0%,9.3
Cc1ccc(CC(=O)Nc2ncc([N+](=O)[O-])s2)cc1,nt,-4.9%,62.1%,nt,36.6
O=C(COc1ccc(Cl)cc1)OCc1ccc(Cl)cc1,10.3%[46.1 µM],17.1%,-0.3%,13.4%[46.1 µM],1.1
CC(C)COc1ccc(Nc2ncnc3ccc(Br)cc23)cc1,9.2%[46.1 µM],nt,0.0%,0.7%[46.1 µM],-5.0
C=CC(C1=CC(=O)C(OC)=C(OC)C1=O)c1ccccc1 (stereo unspecified),nt,nt,25.1µM*,nt,nt
CCCCNC(=O)c1nc2ccccc2nc1-c1cccc(Br)c1,nt,nt,nt,nt,-2.0
Cc1nc2c(-c3ccc(F)cc3)cnn2c(N)c1-c1ccc(F)cc1,-23.5%[46.1 µM],?,?,5.01µM*,-76.3*
CCCCN1CC(N2CCN(C(=O)c3ccco3)CC2)CS1(=O)=O (stereo unspecified),nt,nt,-4.8%,?,7.9
CC(=O)N1N=C(c2ccncc2)CC1c1ccccc1O (stereo unspecified),-10.9%,2.1%,-8.7%,?,-38.9
C/C(N)=C(/C#N)C(=O)CSc1cc(C)c2cc(C)cc(C)c2n1,-21.4%,10µM*,4.3%,24.1%[46.1 µM],-7.2
CC(C)OC(=O)C[C@H](NC(=O)OC(C)(C)C)c1ccccc1,nt,nt,nt,-8.9%,nt
Cc1cc(OCc2cc(C(=O)NC(C)c3cnn(C)c3)no2)cc(C)c1Cl (stereo unspecified),nt,nt,32.3%,nt,75.5
O=C1CCCC2=C1C(c1ccc(OS(=O)(=O)c3ccc(Cl)cc3)cc1)C1=C(CCCC1=O)O2,-23.8%,12.6µM*,-22.1%,-20.7%,-37.7
CCC(c1nnnn1Cc1ccccc1)N1CCC(n2c(=O)[nH]c3ccccc32)CC1 (stereo unspecified),nt,nt,?,nt,-60.6*
COCCc1ncc(CN2CCC(C(=O)Nc3cccc(-c4cscn4)c3)CC2)cn1,nt,?,?,nt,-15.3
CCNc1nc(Oc2ccccc2)nc(O[C@@H](C)C(=O)OCC)n1,nt,nt,nt,0.0%,nt
CCOc1cc(/C=N/NC(=O)c2cccc(S(=O)(=O)N3CCCC3)c2)ccc1OCC(=O)N(C)C,-1.9%,-11.7%,0.0%,11.8%[46.1 µM],-14.5
Cc1ccc(S(=O)(=O)N[C@H]2CC[C@@]34CCCN3C(=O)CCC[C@H]4[C@H]2Cc2ccccc2)cc1,nt,nt,nt,nt,-18.4
NC(=O)c1ccc(OCC(F)(F)F)nc1,nt,15.3%,-8.7%,nt,2.7
O=S1(=O)[C@H]2C[C@H](CO)O[C@@]2(CO)CN1Cc1ccc(-c2ccc(F)cc2)cc1,nt,11.2µM*,-19.3%,nt,-20.0
Cc1nc(Sc2ccccc2)c(C#N)cc1-c1ccccc1,3.8%,-24.6%,19.9%,15.8%,nt
Fc1cccc(F)c1/C=N/NC(=S)Nc1cccnc1,4.5%,?,7.4%,-7.7%[46.1 µM],?
N#C/C(=C\c1ccccc1[N+](=O)[O-])C(=O)NCc1ccccc1,-0.7%[46.1 µM],5.2%,-29.7%,5.6%[46.1 µM],5.9
COc1ccc(CC2NCCC3(O)CCCCC23)cc1 (stereo unspecified),-0.1%,6.6%,-15.0%,-1.3%,-7.9
COc1ccccc1CNCC(O)Cn1c2ccccc2c2ccccc21 (stereo unspecified),16.4µM*,11.2µM*,?,8.2µM*,-99.2*
SMILES,Lassa entry inh,HCV inhibitor,FMDV antiviral,MARV entry inh,HCMV inh
O=C(/C=C/c1ccccc1)NC(=S)Nc1ccc(CN2CCOCC2)cc1,1.5%,-18.4%,?,?,-75.7*
S=C(S)O[C@@H]1C[C@@H]2C[C@H]1[C@@H]1CCC[C@H]21,nt,nt,2.8%,13.3%,nt
Cc1oc2ccc(O)cc2c1C(=O)c1ccc(Cl)cc1,21.4%,?,27.7%,0.8%,11.0
C[C@@H]1O[C@@H](O[C@@H]2C=C3CCC4C(CC[C@]5(C)[C@@H](c6ccc(=O)oc6)CC[C@]45O)[C@@]3(C)CC2)[C@H](O)[C@H](O)[C@H]1O (stereo partly specified),nt,?,?,nt,-98.8*
CCC(=NCCc1ccccc1)c1c(O)[nH]c(=O)[nH]c1=O,0.3%,0.316µM*,-16.0%,0.4%,28.4
COc1ccccc1NC(=O)N1CCc2[nH]c3ccc(Cl)cc3c2C1,?,11.2µM*,?,-22.5%,-17.8
Oc1ccc(-c2onc(C(F)(F)F)c2-c2cscn2)c(O)c1,-5.8%,?,0.0%,?,?
NS(=O)(=O)c1ccc(CCNCc2cc(Br)ccc2OCc2ccccc2)cc1,?,11.2µM*,?,?,-66.2*
Nc1ncnc(N)c1N=Nc1ccccc1,?,-28.0%,-22.1%,5.01µM*,-64.1*
O=c1cc(N2CCN(c3ccc(F)cc3)CC2)[nH]c(=O)n1-c1cccc(Br)c1,?,nt,3.5%,nt,59.8
O=C(CSc1ccccn1)Nc1ccc2[nH]c(=O)[nH]c2c1,nt,14.8%,-11.1%,nt,5.7
Cc1ccc(C2C(=O)N(C3CCCCCC3)CC(=O)N2CCC2=CCCCC2)cc1 (stereo unspecified),?,nt,-15.3%,nt,-63.5*
Cc1cc(C)nc(SCC(=O)NC2=NN=C(c3ccc(Br)cc3)CS2)n1,-12.4%,?,?,0.1%,-91.7*
O=C(NC1CCCCCC1)C(=S)N1CCOCC1,2.8%,11.6%,-20.6%,11.0%[46.1 µM],9.7
O=[N+]([O-])c1cc(/C=N/N/C(=N/c2ccccn2)c2ccccn2)ccc1O,-22.5%,?,31.3%,?,-82.7*
CCOC(=O)CN1C(=O)[C@@]2(CC(C)=CC[C@@H](COc3ccccc3)O2)c2ccccc21,?,nt,nt,-19.5%[14.2 µM],nt
CC(C)(C)c1ccc(C(=O)NCC(c2cccs2)S(=O)(=O)c2ccc(F)cc2)cc1 (stereo unspecified),?,nt,20µM*,nt,-31.2
O=C(CNC(=O)c1ccccc1F)NCC(c1cccs1)N1CCOCC1 (stereo unspecified),nt,?,14.1%,nt,0.0
O=S(=O)(Nc1cccnc1)c1cccc(C(F)(F)F)c1,?,0.7%,18.0%,-13.3%,10.3
O=C(N/N=C/c1cc(Br)ccc1OC(=O)c1ccc(Br)cc1)c1ccncc1,5.62µM*,3.16µM*,0.0%,1µM*,-16.4
O=C1c2ccccc2C(=O)C1c1nccc2ccccc12,?,-3.8%,-69.1%,2.51µM*,18.0
CN1c2ccccc2[C@@]2(O)C(=O)[C@@]1(C)[C@@H]1CCC=C[C@H]12,?,nt,nt,9.8%[14.2 µM],nt
CCOc1ccc(CCNC(=O)CS(=O)Cc2nc(-c3ccccc3C)oc2C)cc1OCC (stereo unspecified),nt,?,-12.0%,nt,3.4
COc1ccc(CCNC(=O)Cc2c(C)c3cc4c(C(C)(C)C)coc4c(C)c3oc2=O)cc1OC,-7.6%[46.1 µM],nt,?,-14.1%[46.1 µM],15.3
COc1ccc(-c2oc3ccccc3c2C(=O)OCc2ccccc2OC)cc1,nt,-46.5%,-21.6%,nt,-3.1
SMILES,Lassa entry inh,HCV inhibitor,FMDV antiviral,MARV entry inh,HCMV inh
O=C(Cn1cc(SCc2c(F)cccc2Cl)c2ccccc21)N1CCCC1,-18.4%[46.1 µM],nt,17.9%,nt,-31.4
CC(C)c1ccc(OCc2ccc(C(=O)N3CCN(c4ccccn4)CC3)cc2)cc1,?,5.01µM*,?,?,-24.9
COc1ccc(C(=O)O)cc1S(=O)(=O)N1CCCc2ccccc21,nt,15.1%,3.3%,nt,53.9
CC(C)c1ccc(C2C3=C(CC(C)(C)CC3=O)NC3=C2C(=O)c2ccccc23)cc1 (stereo unspecified),?,11.2µM*,-1.0%,?,-71.8*
CC[n+]1c(/C=C/c2c[nH]c3ccccc23)ccc2cc(C)ccc21,?,4.47µM*,12.6µM*,?,-99.0*
CCCN1C(=O)C(C#N)C(C)=CC1C (stereo unspecified),nt,nt,nt,-3.9%,nt
COC(=O)c1cc(=O)n(CCc2ccccc2F)c(=Nc2ccc(F)c(Cl)c2)s1,nt,7.94µM*,15.8µM*,-6.1%,?
